What all share (experiment): DAPPL (digital affinity profiling via proximity ligation, sequencing); 10 mM Tris-HCl pH 7.5, 50 mM NaCl, 1 mM DTT, 4% glycerol, room temperature, 30 min; GST-TFs on glutathione beads, 16-mer random dsDNA library, 0.1% formaldehyde crosslink after washing; high values mean tight binding
Common to all, as to conditions: protein: recombinant; tags: N-terminal GST; dsDNA, one strand shown

The target in experiment [1] is T1, FLI1 (Homo sapiens, UniProt Q01543 1-452).
T1 sequence: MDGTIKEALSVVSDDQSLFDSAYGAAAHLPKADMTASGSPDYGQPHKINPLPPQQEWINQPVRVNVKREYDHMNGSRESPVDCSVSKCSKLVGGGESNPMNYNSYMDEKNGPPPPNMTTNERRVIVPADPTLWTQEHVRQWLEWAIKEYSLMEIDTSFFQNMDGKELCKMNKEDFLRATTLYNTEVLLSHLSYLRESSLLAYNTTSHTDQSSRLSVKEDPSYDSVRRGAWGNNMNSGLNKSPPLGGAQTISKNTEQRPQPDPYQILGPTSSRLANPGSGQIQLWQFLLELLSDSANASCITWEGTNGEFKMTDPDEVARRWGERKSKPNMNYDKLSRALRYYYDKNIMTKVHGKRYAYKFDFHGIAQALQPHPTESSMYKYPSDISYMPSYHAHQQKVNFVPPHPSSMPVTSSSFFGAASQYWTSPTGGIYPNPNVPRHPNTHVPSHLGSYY
An outline of the steps:
(§1)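 After expression in yeast as GST fusions, human transcription factors were bound to glutathione beads, DNA-barcoded and mixed with a tag-only sample. The pools were incubated with 200 nmole of a 16-mer random double-stranded DNA library in Tris/NaCl/DTT/glycerol buffer (30 min, room temperature), washed and crosslinked with 0.1% formaldehyde. Proximity ligation with BsaI/T4 ligase ran for 1 h at 37 °C, before PCR amplification and sequencing on an Illumina NextSeq500. Binding signal is a hexamer's read frequency for a factor divided by its frequency for the tag-only sample.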

The target of experiment [2] is T2, ELK1 (Homo sapiens, UniProt P19419 1-428).
T2 sequence: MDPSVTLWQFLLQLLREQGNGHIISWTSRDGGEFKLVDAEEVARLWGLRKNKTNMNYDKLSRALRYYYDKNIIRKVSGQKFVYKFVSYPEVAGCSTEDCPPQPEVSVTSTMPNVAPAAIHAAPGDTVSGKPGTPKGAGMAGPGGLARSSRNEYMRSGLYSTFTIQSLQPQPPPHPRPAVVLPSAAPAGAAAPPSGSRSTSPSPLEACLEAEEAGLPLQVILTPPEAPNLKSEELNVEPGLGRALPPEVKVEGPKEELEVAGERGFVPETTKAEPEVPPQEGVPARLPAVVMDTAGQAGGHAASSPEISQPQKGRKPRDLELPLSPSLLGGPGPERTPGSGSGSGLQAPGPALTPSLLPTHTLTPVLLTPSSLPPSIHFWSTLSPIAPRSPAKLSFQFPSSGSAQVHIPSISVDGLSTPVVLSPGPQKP
In outline:
as §1

Experiment [3] addresses T3, GABPA (Homo sapiens, UniProt Q06546 1-454).
T3 sequence: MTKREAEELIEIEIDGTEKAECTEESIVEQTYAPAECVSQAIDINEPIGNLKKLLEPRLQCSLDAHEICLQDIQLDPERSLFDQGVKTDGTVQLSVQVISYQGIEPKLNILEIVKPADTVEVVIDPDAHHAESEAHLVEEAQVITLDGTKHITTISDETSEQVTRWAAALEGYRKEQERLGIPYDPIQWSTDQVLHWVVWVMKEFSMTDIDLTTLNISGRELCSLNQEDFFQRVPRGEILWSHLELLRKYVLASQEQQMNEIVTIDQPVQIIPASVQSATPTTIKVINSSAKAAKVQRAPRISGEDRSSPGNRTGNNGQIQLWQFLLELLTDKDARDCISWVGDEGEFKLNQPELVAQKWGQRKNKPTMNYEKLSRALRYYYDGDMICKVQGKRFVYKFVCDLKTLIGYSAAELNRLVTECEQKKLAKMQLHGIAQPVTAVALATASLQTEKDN
An outline of the steps: as §1

Experiment [4] deals with T4, ERG (Homo sapiens, UniProt P11308 1-479).
T4 sequence: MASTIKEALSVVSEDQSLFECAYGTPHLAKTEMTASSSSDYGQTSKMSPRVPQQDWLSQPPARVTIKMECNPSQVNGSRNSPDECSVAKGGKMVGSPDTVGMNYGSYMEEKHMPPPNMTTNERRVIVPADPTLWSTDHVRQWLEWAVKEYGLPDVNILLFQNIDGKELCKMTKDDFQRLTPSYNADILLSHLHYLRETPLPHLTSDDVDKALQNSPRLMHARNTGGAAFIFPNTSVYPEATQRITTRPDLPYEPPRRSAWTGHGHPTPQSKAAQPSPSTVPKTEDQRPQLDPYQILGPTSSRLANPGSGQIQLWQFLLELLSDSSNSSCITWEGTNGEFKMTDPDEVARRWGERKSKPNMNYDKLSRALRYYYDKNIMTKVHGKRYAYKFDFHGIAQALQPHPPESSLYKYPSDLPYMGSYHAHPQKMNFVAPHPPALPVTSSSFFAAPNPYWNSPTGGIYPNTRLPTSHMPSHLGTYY
An outline of the steps: as §1

The target of experiment [5] is ELF1 (Homo sapiens, UniProt P32519 1-619). An outline of the steps:
as §1

The target in experiment [6] is T5, EHF (Homo sapiens, UniProt Q9NZC4 1-300).
T5 sequence: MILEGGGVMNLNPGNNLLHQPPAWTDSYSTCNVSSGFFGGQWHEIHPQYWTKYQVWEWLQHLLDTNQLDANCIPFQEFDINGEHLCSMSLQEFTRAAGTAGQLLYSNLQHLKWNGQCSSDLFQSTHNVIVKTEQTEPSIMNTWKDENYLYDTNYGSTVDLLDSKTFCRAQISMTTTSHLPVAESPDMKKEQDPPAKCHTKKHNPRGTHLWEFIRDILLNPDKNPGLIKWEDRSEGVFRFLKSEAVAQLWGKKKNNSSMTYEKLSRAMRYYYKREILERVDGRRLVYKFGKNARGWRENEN
In outline: as §1

Experiment [7] deals with SPI1 (Homo sapiens, UniProt P17947 1-270). An outline of the steps:
as §1

For experiment [8], the target named is SPIB (Homo sapiens, UniProt Q01892 1-262). In outline: as §1
Experiment [9] has as its target T6, ELK3 (Homo sapiens, UniProt P41970 1-407).
T6 sequence: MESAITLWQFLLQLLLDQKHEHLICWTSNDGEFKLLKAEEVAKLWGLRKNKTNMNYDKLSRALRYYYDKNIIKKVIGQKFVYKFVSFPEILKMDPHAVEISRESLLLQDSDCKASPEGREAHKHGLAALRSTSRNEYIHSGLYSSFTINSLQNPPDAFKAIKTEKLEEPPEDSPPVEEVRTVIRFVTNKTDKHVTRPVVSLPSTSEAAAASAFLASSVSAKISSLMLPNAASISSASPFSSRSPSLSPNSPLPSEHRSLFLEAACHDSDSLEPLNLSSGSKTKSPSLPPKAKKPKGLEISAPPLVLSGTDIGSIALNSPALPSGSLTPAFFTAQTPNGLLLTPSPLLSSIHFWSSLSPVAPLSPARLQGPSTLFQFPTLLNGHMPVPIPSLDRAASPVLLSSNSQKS
An outline of the steps: as §1

SPIB, sequence (Q01892 whole entry): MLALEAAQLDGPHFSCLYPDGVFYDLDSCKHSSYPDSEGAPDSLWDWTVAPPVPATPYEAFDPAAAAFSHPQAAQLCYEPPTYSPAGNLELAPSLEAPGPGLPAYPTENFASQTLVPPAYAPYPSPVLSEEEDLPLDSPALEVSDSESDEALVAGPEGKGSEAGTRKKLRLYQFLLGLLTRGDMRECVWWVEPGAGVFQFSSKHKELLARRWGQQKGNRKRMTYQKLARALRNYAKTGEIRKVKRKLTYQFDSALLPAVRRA
ELF1, sequence (P32519 whole entry): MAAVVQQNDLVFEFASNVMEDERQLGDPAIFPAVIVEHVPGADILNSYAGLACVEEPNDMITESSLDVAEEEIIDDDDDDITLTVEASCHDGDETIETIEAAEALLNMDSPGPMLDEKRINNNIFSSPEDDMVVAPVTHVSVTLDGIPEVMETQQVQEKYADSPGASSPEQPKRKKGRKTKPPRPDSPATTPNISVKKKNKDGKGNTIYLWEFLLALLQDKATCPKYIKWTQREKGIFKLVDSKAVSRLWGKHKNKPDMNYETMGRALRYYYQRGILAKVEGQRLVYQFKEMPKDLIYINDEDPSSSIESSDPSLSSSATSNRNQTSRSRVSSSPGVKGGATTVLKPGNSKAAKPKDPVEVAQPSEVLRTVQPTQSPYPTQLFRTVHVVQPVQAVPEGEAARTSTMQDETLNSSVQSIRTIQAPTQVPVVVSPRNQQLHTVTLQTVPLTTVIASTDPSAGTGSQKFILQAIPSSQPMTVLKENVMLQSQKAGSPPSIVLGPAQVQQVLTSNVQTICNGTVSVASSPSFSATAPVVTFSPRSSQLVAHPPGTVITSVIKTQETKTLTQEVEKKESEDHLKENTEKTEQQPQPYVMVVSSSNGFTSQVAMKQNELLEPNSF

On to TCTATA, for which the binding signal in experiment [1] is 1.09 fold enrichment (6-mer frequency, TF over GST control); in experiment [2] it was 1.13 fold enrichment (6-mer frequency, TF over GST control); in [3], 1.11 fold enrichment (6-mer frequency, TF over GST control); in [4], 1.02 fold enrichment (6-mer frequency, TF over GST control); in experiment [5], 1.26 fold enrichment (6-mer frequency, TF over GST control); in experiment [6] it was 1.07 fold enrichment (6-mer frequency, TF over GST control). Further, the binding signal in experiment [7] was 1.07 fold enrichment (6-mer frequency, TF over GST control); in experiment [8], 1.15 fold enrichment (6-mer frequency, TF over GST control); in [9], 1.17 fold enrichment (6-mer frequency, TF over GST control).
For CCTCTT, the binding signal in [1] was 1.5 fold enrichment (6-mer frequency, TF over GST control); in experiment [2], 1.45 fold enrichment (6-mer frequency, TF over GST control); in [3] it was 1.6 fold enrichment (6-mer frequency, TF over GST control); in experiment [4], 1.68 fold enrichment (6-mer frequency, TF over GST control); in experiment [5] it was 1.5 fold enrichment (6-mer frequency, TF over GST control); in experiment [6] it was 1.71 fold enrichment (6-mer frequency, TF over GST control). The binding signal in [7] was 2.57 fold enrichment (6-mer frequency, TF over GST control); in experiment [8], 1.67 fold enrichment (6-mer frequency, TF over GST control); in experiment [9] it was 1.66 fold enrichment (6-mer frequency, TF over GST control).
As to AAGCTA, the binding signal in experiment [1] is 1.16 fold enrichment (6-mer frequency, TF over GST control); in [2], 1.13 fold enrichment (6-mer frequency, TF over GST control); in experiment [3] it was 1.08 fold enrichment (6-mer frequency, TF over GST control); in experiment [4], 1.13 fold enrichment (6-mer frequency, TF over GST control); in experiment [5] it was 1.11 fold enrichment (6-mer frequency, TF over GST control); in [6] it was 1.19 fold enrichment (6-mer frequency, TF over GST control). Also, the binding signal is 1.04 fold enrichment (6-mer frequency, TF over GST control) in experiment [7]; 1.2 fold enrichment (6-mer frequency, TF over GST control) in [8]; 1.21 fold enrichment (6-mer frequency, TF over GST control) in experiment [9].
Take ATCCAC: the binding signal in experiment [1] was 1.23 fold enrichment (6-mer frequency, TF over GST control); in experiment [2], 1.28 fold enrichment (6-mer frequency, TF over GST control); in experiment [3] it was 1.32 fold enrichment (6-mer frequency, TF over GST control); in experiment [4], 1.22 fold enrichment (6-mer frequency, TF over GST control); in experiment [5], 1.22 fold enrichment (6-mer frequency, TF over GST control); in experiment [6], 1.25 fold enrichment (6-mer frequency, TF over GST control). Besides, the binding signal in experiment [7] was 1.15 fold enrichment (6-mer frequency, TF over GST control); in experiment [8], 1.19 fold enrichment (6-mer frequency, TF over GST control); in [9], 1.27 fold enrichment (6-mer frequency, TF over GST control).
For GTAATT, the binding signal was 1.23 fold enrichment (6-mer frequency, TF over GST control) in [1]; 1.1 fold enrichment (6-mer frequency, TF over GST control) in experiment [2]; 1.19 fold enrichment (6-mer frequency, TF over GST control) in experiment [3]; 1.19 fold enrichment (6-mer frequency, TF over GST control) in experiment [4]; 1.22 fold enrichment (6-mer frequency, TF over GST control) in experiment [5]; 1.21 fold enrichment (6-mer frequency, TF over GST control) in experiment [6]. Further, the binding signal in experiment [7] was 1.25 fold enrichment (6-mer frequency, TF over GST control); in experiment [8], 1.23 fold enrichment (6-mer frequency, TF over GST control); in [9], 1.29 fold enrichment (6-mer frequency, TF over GST control).
As for CAACCT, the binding signal in [1] was 1.2 fold enrichment (6-mer frequency, TF over GST control); in experiment [2], 1.16 fold enrichment (6-mer frequency, TF over GST control); in [3], 1.23 fold enrichment (6-mer frequency, TF over GST control); in experiment [4], 1.13 fold enrichment (6-mer frequency, TF over GST control); in experiment [5] it was 1.2 fold enrichment (6-mer frequency, TF over GST control); in experiment [6], 1.21 fold enrichment (6-mer frequency, TF over GST control). Also, the binding signal is 1.14 fold enrichment (6-mer frequency, TF over GST control) in experiment [7]; 1.17 fold enrichment (6-mer frequency, TF over GST control) in experiment [8]; 1.08 fold enrichment (6-mer frequency, TF over GST control) in experiment [9].
For AAACTG, the binding signal is 1.09 fold enrichment (6-mer frequency, TF over GST control) in experiment [1]; 1.11 fold enrichment (6-mer frequency, TF over GST control) in experiment [2]; 1.17 fold enrichment (6-mer frequency, TF over GST control) in experiment [3]; 1.01 fold enrichment (6-mer frequency, TF over GST control) in [4]; 1.09 fold enrichment (6-mer frequency, TF over GST control) in experiment [5]; 1.06 fold enrichment (6-mer frequency, TF over GST control) in experiment [6]. Also, the binding signal in [7] is 1.12 fold enrichment (6-mer frequency, TF over GST control); in experiment [8], 1.1 fold enrichment (6-mer frequency, TF over GST control); in experiment [9], 1.32 fold enrichment (6-mer frequency, TF over GST control).
TCTGTT: the binding signal in experiment [1] was 1.41 fold enrichment (6-mer frequency, TF over GST control); in experiment [2], 1.47 fold enrichment (6-mer frequency, TF over GST control); in [3], 1.24 fold enrichment (6-mer frequency, TF over GST control); in experiment [4], 1.42 fold enrichment (6-mer frequency, TF over GST control); in experiment [5], 1.42 fold enrichment (6-mer frequency, TF over GST control); in experiment [6] it was 1.45 fold enrichment (6-mer frequency, TF over GST control). Further, the binding signal is 1.43 fold enrichment (6-mer frequency, TF over GST control) in experiment [7]; 1.33 fold enrichment (6-mer frequency, TF over GST control) in experiment [8]; 1.15 fold enrichment (6-mer frequency, TF over GST control) in experiment [9].
